Drawing on paper PMC11006913, this text covers binding signal for 6 sequences.

What all share (test): PBM; 200 nM protein, PBS
Common to all, as to conditions: dsDNA, one strand shown

The target of experiment [1] is HOXB9 (Homo sapiens, UniProt P17482 171-250, T197M).
For experiment [2], the target named is HOXC9 (Homo sapiens, UniProt P31274 178-260, K195R).
Experiment [3] has as its target HOXB9 (Homo sapiens, UniProt P17482 171-250).
The target in experiment [4] is HOXC9 (Homo sapiens, UniProt P31274 178-260).
The target in experiment [5] is HOXC9 (Homo sapiens, UniProt P31274 178-260, R193K).
The target in experiment [6] is HOXB9 (Homo sapiens, UniProt P17482 171-250, R186Q).
In experiment [7] the target is HOXC9 (Homo sapiens, UniProt P31274 178-260, R222W).
For experiment [8], the target named is HOXB6 (Homo sapiens, UniProt P17509 132-218, K202E).
Experiment [9] has as its target PROP1 (Homo sapiens, UniProt O75360 56-141).
The target of experiment [10] is PROP1 (Homo sapiens, UniProt O75360 56-141, R99H).
Experiment [11] deals with PROP1 (Homo sapiens, UniProt O75360 56-141, F88S).
For experiment [12], the target named is HOXB6 (Homo sapiens, UniProt P17509 132-218).
For experiment [13], the target named is HOXC10 (Homo sapiens, UniProt Q9NYD6 254-340).
For experiment [14], the target named is HOXC10 (Homo sapiens, UniProt Q9NYD6 254-340, K271E).
The target in experiment [15] is VAX1 (Homo sapiens, UniProt Q5SQQ9 86-172).
For experiment [16], the target named is VAX1 (Homo sapiens, UniProt Q5SQQ9 86-172, T142I).
Experiment [17] concerns the target VAX1 (Homo sapiens, UniProt Q5SQQ9 86-172, K157R).
Experiment [18] concerns the target T1, PAX4 (Homo sapiens, UniProt O43316 9-242, R200K).
T1 sequence: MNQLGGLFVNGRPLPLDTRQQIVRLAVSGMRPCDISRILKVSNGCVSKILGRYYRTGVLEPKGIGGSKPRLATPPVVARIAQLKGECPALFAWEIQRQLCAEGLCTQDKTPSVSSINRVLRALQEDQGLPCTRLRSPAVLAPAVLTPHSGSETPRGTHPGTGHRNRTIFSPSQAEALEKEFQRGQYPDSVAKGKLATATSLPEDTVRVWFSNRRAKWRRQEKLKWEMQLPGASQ

A further experiment addresses PRRX1 (Homo sapiens, UniProt P54821 80-166, F113S).
The target of experiment [19] is ALX3 (Homo sapiens, UniProt O95076 139-225, N203Q).
Experiment [20] concerns the target T2, PAX4 (Homo sapiens, UniProt O43316 9-242, F177V).
T2 sequence: T1 sequence with F169V, K192R

Experiment [21] has as its target T3, PAX4 (Homo sapiens, UniProt O43316 9-242, F177Y).
T3 sequence: T1 sequence with F169Y, K192R

Experiment [22] concerns the target T4, PAX4 (Homo sapiens, UniProt O43316 9-242, R227W).
T4 sequence: T1 sequence with K192R, R219W

Experiment [23] deals with ALX3 (Homo sapiens, UniProt O95076 139-225, N203S).
Experiment [24] concerns the target T5, PAX4 (Homo sapiens, UniProt O43316 9-242).
T5 sequence: T1 sequence with K192R

Experiment [25] has as its target MSX2 (Homo sapiens, UniProt P35548 130-214, R199I).
Experiment [26] addresses T6, PAX4 (Homo sapiens, UniProt O43316 9-242, R200Q).
T6 sequence: T1 sequence with K192Q

The target in experiment [27] is MSX2 (Homo sapiens, UniProt P35548 130-214).
Experiment [28] has as its target MSX2 (Homo sapiens, UniProt P35548 130-214, F161Y).
The target in experiment [29] is HOXA7 (Homo sapiens, UniProt P31268 116-202).
In experiment [30] the target is HOXA7 (Homo sapiens, UniProt P31268 116-202, W177C).

Positions count from the first letter of the chain named.

HOXB9 (Homo sapiens, UniProt P17482 171-250, T197M), sequence (P17482 171-250 T197M): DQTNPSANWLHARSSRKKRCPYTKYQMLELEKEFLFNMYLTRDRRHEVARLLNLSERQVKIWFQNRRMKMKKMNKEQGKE
HOXB9 (Homo sapiens, UniProt P17482 171-250, R186Q), sequence (P17482 171-250 R186Q): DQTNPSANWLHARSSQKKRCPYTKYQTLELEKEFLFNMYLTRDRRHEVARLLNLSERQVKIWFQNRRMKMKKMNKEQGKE
HOXB9 (Homo sapiens, UniProt P17482 171-250), sequence (P17482 171-250): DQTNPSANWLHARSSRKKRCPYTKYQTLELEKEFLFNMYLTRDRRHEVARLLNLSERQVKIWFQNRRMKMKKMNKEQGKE
HOXB6 (Homo sapiens, UniProt P17509 132-218, K202E), sequence (P17509 132-218 K202E): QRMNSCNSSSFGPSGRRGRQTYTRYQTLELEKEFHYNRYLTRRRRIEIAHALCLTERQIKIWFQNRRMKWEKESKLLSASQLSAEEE
HOXC9 (Homo sapiens, UniProt P31274 178-260, R193K), sequence (P31274 178-260 R193K): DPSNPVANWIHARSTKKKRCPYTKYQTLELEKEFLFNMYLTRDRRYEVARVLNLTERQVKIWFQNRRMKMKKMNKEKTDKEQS
HOXC9 (Homo sapiens, UniProt P31274 178-260, R222W), sequence (P31274 178-260 R222W): as the sequence (P31274 178-260 R193K) above, with K16R, R45W counted along it
HOXC10 (Homo sapiens, UniProt Q9NYD6 254-340), sequence (Q9NYD6 254-340): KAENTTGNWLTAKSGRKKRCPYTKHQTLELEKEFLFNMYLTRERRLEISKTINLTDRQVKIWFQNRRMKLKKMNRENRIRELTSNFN
PRRX1, sequence (P54821 80-166 F113S): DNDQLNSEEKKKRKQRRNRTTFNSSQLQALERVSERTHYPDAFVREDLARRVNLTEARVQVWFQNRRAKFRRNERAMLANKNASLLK
HOXA7 (Homo sapiens, UniProt P31268 116-202, W177C), sequence (P31268 116-202 W177C): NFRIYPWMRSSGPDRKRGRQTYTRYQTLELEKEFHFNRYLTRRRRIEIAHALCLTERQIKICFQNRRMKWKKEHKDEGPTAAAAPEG
ALX3 (Homo sapiens, UniProt O95076 139-225, N203S), sequence (O95076 139-225 N203S): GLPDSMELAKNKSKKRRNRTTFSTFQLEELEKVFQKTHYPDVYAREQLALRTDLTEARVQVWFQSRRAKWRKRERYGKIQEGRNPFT
HOXC9 (Homo sapiens, UniProt P31274 178-260, K195R), sequence (P31274 178-260 K195R): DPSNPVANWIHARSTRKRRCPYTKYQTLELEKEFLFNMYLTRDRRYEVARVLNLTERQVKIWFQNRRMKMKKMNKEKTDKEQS
PROP1 (Homo sapiens, UniProt O75360 56-141, F88S), sequence (O75360 56-141 F88S): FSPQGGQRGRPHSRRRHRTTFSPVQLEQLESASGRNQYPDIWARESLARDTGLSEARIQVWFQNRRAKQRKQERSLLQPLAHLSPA
MSX2 (Homo sapiens, UniProt P35548 130-214, F161Y), sequence (P35548 130-214 F161Y): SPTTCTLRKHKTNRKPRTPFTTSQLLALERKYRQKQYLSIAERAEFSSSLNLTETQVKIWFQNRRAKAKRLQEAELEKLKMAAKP
MSX2 (Homo sapiens, UniProt P35548 130-214, R199I), sequence (P35548 130-214 R199I): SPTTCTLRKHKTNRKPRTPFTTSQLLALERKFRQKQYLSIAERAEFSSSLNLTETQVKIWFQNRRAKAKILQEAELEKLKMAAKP
HOXC10 (Homo sapiens, UniProt Q9NYD6 254-340, K271E), sequence (Q9NYD6 254-340 K271E): as the sequence (Q9NYD6 254-340) above, with K18E counted along it
VAX1 (Homo sapiens, UniProt Q5SQQ9 86-172, T142I), sequence (Q5SQQ9 86-172 T142I): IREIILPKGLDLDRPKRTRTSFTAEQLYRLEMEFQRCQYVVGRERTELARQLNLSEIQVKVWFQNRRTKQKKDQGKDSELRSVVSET
HOXB6 (Homo sapiens, UniProt P17509 132-218), sequence (P17509 132-218): as the sequence (P17509 132-218 K202E) above, with E71K counted along it
HOXA7 (Homo sapiens, UniProt P31268 116-202), sequence (P31268 116-202): as the sequence (P31268 116-202 W177C) above, with C62W counted along it
HOXC9 (Homo sapiens, UniProt P31274 178-260), sequence (P31274 178-260): as the sequence (P31274 178-260 R193K) above, with K16R counted along it
VAX1 (Homo sapiens, UniProt Q5SQQ9 86-172), sequence (Q5SQQ9 86-172): as the sequence (Q5SQQ9 86-172 T142I) above, with I57T counted along it
PROP1 (Homo sapiens, UniProt O75360 56-141), sequence (O75360 56-141): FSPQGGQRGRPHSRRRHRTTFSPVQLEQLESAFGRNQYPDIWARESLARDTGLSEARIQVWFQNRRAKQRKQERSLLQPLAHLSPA
PROP1 (Homo sapiens, UniProt O75360 56-141, R99H), sequence (O75360 56-141 R99H): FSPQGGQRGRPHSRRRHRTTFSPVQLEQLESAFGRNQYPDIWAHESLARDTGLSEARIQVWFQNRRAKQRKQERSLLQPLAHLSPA
VAX1 (Homo sapiens, UniProt Q5SQQ9 86-172, K157R), sequence (Q5SQQ9 86-172 K157R): as the sequence (Q5SQQ9 86-172 T142I) above, with I57T, K72R counted along it
ALX3 (Homo sapiens, UniProt O95076 139-225, N203Q), sequence (O95076 139-225 N203Q): as the sequence (O95076 139-225 N203S) above, with S65Q counted along it
MSX2 (Homo sapiens, UniProt P35548 130-214), sequence (P35548 130-214): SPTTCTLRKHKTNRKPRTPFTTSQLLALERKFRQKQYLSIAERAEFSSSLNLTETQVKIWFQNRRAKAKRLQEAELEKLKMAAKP

As for CCCCCAGA, the binding signal is 8.56 upbm affinity estimate (log intensity, higher = more binding, comparable within an allelic series) with HOXB9 [1]; 9.67 upbm affinity estimate (log intensity, higher = more binding, comparable within an allelic series) with HOXC9 [2]; 8.41 upbm affinity estimate (log intensity, higher = more binding, comparable within an allelic series) with HOXB9 [3]; 9.59 upbm affinity estimate (log intensity, higher = more binding, comparable within an allelic series) in the experiment with HOXC9 [4]; 9.69 upbm affinity estimate (log intensity, higher = more binding, comparable within an allelic series) with HOXC9 [5]; 8.47 upbm affinity estimate (log intensity, higher = more binding, comparable within an allelic series) with HOXB9 [6]. The binding signal in the experiment with HOXC9 [7] is 9.54 upbm affinity estimate (log intensity, higher = more binding, comparable within an allelic series).

Turning to GGTGGAGA, the binding signal was 8.58 upbm affinity estimate (log intensity, higher = more binding, comparable within an allelic series) with HOXB9 [1]; 9.03 upbm affinity estimate (log intensity, higher = more binding, comparable within an allelic series) with HOXB6 [8]; 8.51 upbm affinity estimate (log intensity, higher = more binding, comparable within an allelic series) with HOXB9 [3]; 6.89 upbm affinity estimate (log intensity, higher = more binding, comparable within an allelic series) with PROP1 [9]; 6.82 upbm affinity estimate (log intensity, higher = more binding, comparable within an allelic series) with PROP1 [10]; 8.56 upbm affinity estimate (log intensity, higher = more binding, comparable within an allelic series) with HOXB9 [6]. Further, the binding signal in the experiment with PROP1 [11] was 6.65 upbm affinity estimate (log intensity, higher = more binding, comparable within an allelic series); in the experiment with HOXB6 [12], 9.09 upbm affinity estimate (log intensity, higher = more binding, comparable within an allelic series).

Take CTGCTCCC: the binding signal with HOXB9 [1] is 8.68 upbm affinity estimate (log intensity, higher = more binding, comparable within an allelic series); with HOXC10 [13] it was 10.1 upbm affinity estimate (log intensity, higher = more binding, comparable within an allelic series); in the experiment with HOXB9 [3] it was 8.67 upbm affinity estimate (log intensity, higher = more binding, comparable within an allelic series); in the experiment with HOXC10 [14], 10.1 upbm affinity estimate (log intensity, higher = more binding, comparable within an allelic series); with VAX1 [15], 7.16 upbm affinity estimate (log intensity, higher = more binding, comparable within an allelic series); in the experiment with HOXB9 [6], 8.65 upbm affinity estimate (log intensity, higher = more binding, comparable within an allelic series). The binding signal with VAX1 [16] is 7.2 upbm affinity estimate (log intensity, higher = more binding, comparable within an allelic series); with VAX1 [17], 7.01 upbm affinity estimate (log intensity, higher = more binding, comparable within an allelic series).

Regarding ATTAAATA, the binding signal with HOXB9 [1] was 10.1 upbm affinity estimate (log intensity, higher = more binding, comparable within an allelic series); with PAX4 [18], 11.7 upbm affinity estimate (log intensity, higher = more binding, comparable within an allelic series); with PRRX1, 11.1 upbm affinity estimate (log intensity, higher = more binding, comparable within an allelic series); in the experiment with HOXB6 [8], 10 upbm affinity estimate (log intensity, higher = more binding, comparable within an allelic series); with HOXB9 [3] it was 11.7 upbm affinity estimate (log intensity, higher = more binding, comparable within an allelic series); in the experiment with ALX3 [19] it was 8.66 upbm affinity estimate (log intensity, higher = more binding, comparable within an allelic series). Further, the binding signal is 12.5 upbm affinity estimate (log intensity, higher = more binding, comparable within an allelic series) with HOXC9 [5]; 10.8 upbm affinity estimate (log intensity, higher = more binding, comparable within an allelic series) with PAX4 [20]; 11.1 upbm affinity estimate (log intensity, higher = more binding, comparable within an allelic series) in the experiment with PAX4 [21]; 11.5 upbm affinity estimate (log intensity, higher = more binding, comparable within an allelic series) with HOXB9 [6]; 11.1 upbm affinity estimate (log intensity, higher = more binding, comparable within an allelic series) with HOXC9 [7]; 11 upbm affinity estimate (log intensity, higher = more binding, comparable within an allelic series) with PAX4 [22]. In addition, in the experiment with ALX3 [23], the binding signal is 8.86 upbm affinity estimate (log intensity, higher = more binding, comparable within an allelic series).

In the case of AGCCGCAG, the binding signal was 8.34 upbm affinity estimate (log intensity, higher = more binding, comparable within an allelic series) with HOXB9 [1]; 9.2 upbm affinity estimate (log intensity, higher = more binding, comparable within an allelic series) with PAX4 [18]; 9.21 upbm affinity estimate (log intensity, higher = more binding, comparable within an allelic series) in the experiment with PAX4 [24]; 8.11 upbm affinity estimate (log intensity, higher = more binding, comparable within an allelic series) in the experiment with HOXB9 [3]; 9.46 upbm affinity estimate (log intensity, higher = more binding, comparable within an allelic series) with MSX2 [25]; 9.21 upbm affinity estimate (log intensity, higher = more binding, comparable within an allelic series) with PAX4 [26]. Further, the binding signal was 9.11 upbm affinity estimate (log intensity, higher = more binding, comparable within an allelic series) in the experiment with PAX4 [20]; 9.43 upbm affinity estimate (log intensity, higher = more binding, comparable within an allelic series) in the experiment with MSX2 [27]; 9.12 upbm affinity estimate (log intensity, higher = more binding, comparable within an allelic series) with PAX4 [21]; 8.24 upbm affinity estimate (log intensity, higher = more binding, comparable within an allelic series) in the experiment with HOXB9 [6]; 9.5 upbm affinity estimate (log intensity, higher = more binding, comparable within an allelic series) with MSX2 [28]; 9.18 upbm affinity estimate (log intensity, higher = more binding, comparable within an allelic series) in the experiment with PAX4 [22].

Turning to CTAGGCTC, the binding signal in the experiment with HOXB9 [1] is 8.49 upbm affinity estimate (log intensity, higher = more binding, comparable within an allelic series); with HOXA7 [29] it was 8.33 upbm affinity estimate (log intensity, higher = more binding, comparable within an allelic series); with HOXB9 [3] it was 8.52 upbm affinity estimate (log intensity, higher = more binding, comparable within an allelic series); in the experiment with HOXB9 [6], 8.53 upbm affinity estimate (log intensity, higher = more binding, comparable within an allelic series); with HOXA7 [30], 8.41 upbm affinity estimate (log intensity, higher = more binding, comparable within an allelic series).
